# Numbering of substitutions follows the chain as printed.
# Target: T1, SALL4 ZFC4 WT (HT-SELEX) (Mus musculus, UniProt Q8BX22 870-940)
# T1 sequence: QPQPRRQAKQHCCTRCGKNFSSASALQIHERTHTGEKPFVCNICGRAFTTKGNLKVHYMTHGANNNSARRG
# Test: HT-SELEX; high values mean tight binding
# Conditions: protein: recombinant; vector His6-GST; dsDNA, one strand shown
# Procedure, shortened: (§1)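 Recombinant mouse SALL4 zinc finger cluster 4 (residues 870–940, 1 µg), purified, was mixed with library DNA (1.5 µg in the first cycle, 200 ng thereafter) in 100 µl of buffer containing 10 mM Tris–HCl pH 7.5, 50 mM NaCl, poly(dI-dC) and DTT, and left for 10 min at room temperature. Complexes were captured on Ni2+ beads, washed, amplified by PCR and reselected for up to 6 cycles in triplicate, after which MiSeq sequencing and a 6-mer scan followed. Binding signal is the read fraction of each canonical k-mer, given as fold change relative to the starting random library.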
row,Sequence,binding signal [fold-change vs cycle 0]
1,CTCTTA,1.46 ± 0.0534
2,GAAGTA,1.43 ± 0.0516
3,ATTCTC,1.41 ± 0.062
4,GGAATA,1.41 ± 0.0746
5,CAATAG,1.21 ± 0.0269
6,ACGAAT,1.18 ± 0.0691
7,ACCATA,1.42 ± 0.0615
8,ACTATG,1.34 ± 0.073
9,GGTATA,1.3 ± 0.0598
10,ATACGA,1.26 ± 0.0299
11,GAACTA,1.37 ± 0.088
12,ATGATG,1.43 ± 0.0727
13,TCGTAA,1.21 ± 0.0956
14,AGAATA,2.17 ± 0.0586
15,GCATTA,1.15 ± 0.025
16,GTGTTA,1.31 ± 0.0667

# Target: T2, SALL4 ZFC4 R900W (HT-SELEX) (Mus musculus, UniProt Q8BX22 870-940, R900W)
# T2 sequence: T1 sequence with R31W
# Test: HT-SELEX; high values mean tight binding
# Conditions: protein: recombinant; vector His6-GST; dsDNA, one strand shown
# Procedure, shortened: as §1
row,Sequence,binding signal [fold-change vs cycle 0]
1,ATAGCA,1.21 ± 0.0922
2,ATGGAG,1.04 ± 0.0611
3,ATACCA,1.39 ± 0.0221
4,CAGATA,1.33 ± 0.0549
5,ACTCCA,1.03 ± 0.0645
6,AAAACT,1.7 ± 0.107
7,ATTTGG,1.09 ± 0.0268
8,CATAGA,1.37 ± 0.0567
9,TAAGAA,2.2 ± 0.155
10,GGAAGA,1.12 ± 0.0339
11,ATGCAA,1.18 ± 0.0732
12,CCAATA,1.24 ± 0.0246
13,GAGAGA,1.06 ± 0.0438
14,ACGAAA,1.12 ± 0.0308
15,ACTGAG,1.01 ± 0.0326
16,CTCAAA,1.2 ± 0.0701
17,AAATGG,1.16 ± 0.0862

# From paper PMC9838217, “Structure of SALL4 zinc finger domain reveals link between AT-rich DNA binding and Okihiro syndrome”
